# Screens (PubChem)
# An excerpt weighted towards active compounds, which were near 3.5% of everything screened.
# BoNT F protease: BoNT F light chain protease inhibition; inhibition, % at 10 µM; Multiplex microsphere protease cleavage assay, flow cytometry; 360,000 tested, 0.22% active; in the data active means inhibition above about 35%, passing the limit was not always enough; inconclusive means no clear call, values can overlap the other calls; further: plate controls were buffer without enzyme for full effect and enzyme alone for no effect
# Anthrax LF inh2: blocks Bacillus anthracis lethal factor protease. 360,000 tested, 0.12% active. multiplex microsphere protease cleavage assay, LF. AID 588501. inhibition, % at 10 µM. P15917; further: plate controls were buffer without enzyme for full effect and enzyme alone for no effect
# BoNT A protease: BoNT A light chain protease inhibition; multiplex microsphere protease substrate cleavage, flow cytometry; inhibition, % at 10 µM; 360,000 tested, 0.17% active; further: plate controls were buffer without enzyme for full effect and enzyme alone for no effect
# Bead autofluor: flagged as autofluorescent in microsphere protease counterscreen. compound autofluorescence counterscreen, microsphere flow cytometry; stronger effect = higher value. fluorescence intensity (test concentration not listed). 360,000 tested, 3.1% active; in the data active means fluorescence intensity above about 16000; inconclusive means no clear call, values can overlap the other calls
# * hit, by the source's call; ? = inconclusive. Unless noted, no stated cut-off is given here; in the data, active means inhibition above about 30%; inconclusive means no clear call, values can overlap the other calls; inactive means below that.
SMILES,BoNT F protease,Anthrax LF inh2,BoNT A protease,Bead autofluor
O=C(Nc1ccc(NC(=O)c2sc3ccccc3c2Cl)cc1Cl)c1ccco1,14,-7,8,19130*
NC(=O)C1CCN(CC(O)COc2ccc(-c3ccccc3)cc2)CC1 (configuration not stated),16,5,-4,3986
c1ccc(-c2nc3ccccc3nc2-c2ccccn2)nc1,3,0,2,22188*
CCCCNC(=O)NNC(=O)c1cc(C)on1,?,-8,?,4786
CCOC(=O)c1sc2ncnc(NCC(c3cccs3)N(C)C)c2c1C (configuration not stated),1,2,1,24092*
COc1ccc(NC(=O)CN(C)C(=O)c2cn(-c3ccccc3)nc2-c2ccc(Cl)cc2)cc1,-2,-4,1,5011
Cc1c(NC(=O)CSc2nnc(C(C)Oc3ccc(Cl)cc3)n2-c2ccccc2)c(=O)n(-c2ccccc2)n1C (configuration not stated),15,-12,11,18398*
Cc1ccc(C)c(S(=O)(=O)C(C#N)c2nc3ccccc3nc2N2CCCC2)c1 (configuration not stated),8,-14,3,20606*
O=C(Cc1ccccc1)NNC(=O)C1CC=CCC1 (configuration not stated),16,-5,-4,3096
COc1ccc(C(CNC(=O)c2ccc(OCc3c(C)noc3C)cc2)N2CCCC2)cc1 (configuration not stated),7,-2,-5,17256*
O=c1[nH][nH]c(-c2ccccc2O)c1C(C[N+](=O)[O-])c1ccc(Cl)cc1Cl (configuration not stated),-16,-6,0,7029
O=C1c2ccccc2S(=O)(=O)N1CC(O)COc1ccc(Cl)cc1 (configuration not stated),0,-2,1,3635
O=C(CCSc1ccc(Cl)cc1)c1ccco1,-9,-7,-5,3014
NCCN=C1NS(=O)(=O)c2ccccc21,-4,-2,0,5785
CCc1nnc(NC(=O)CSCc2cc(=O)n3nc(C)sc3n2)s1,-8,-3,-2,6303
CN(CC(=O)Nc1ccc(Cl)cc1F)C1CCS(=O)(=O)C1 (configuration not stated),-7,-1,0,5576
O=C(c1cccc(S(=O)(=O)N2CCCC2)c1)N1CCN(S(=O)(=O)c2cccc(Cl)c2)CC1,?,?,?,4422
COC(=O)c1ccccc1NS(=O)(=O)c1ccc(F)cc1,2,-6,?,20259*
O=C(O)C1C(c2ccccc2)C(C(=O)OCCCO)C1c1ccccc1 (configuration not stated),-2,-2,0,22890*
COC(=O)c1ccccc1NC(=O)CSc1nnc(-c2cccnc2)n1C,?,2,0,3253
CC1(C)CC(=O)C2=C(C1)OC(N)=C(C#N)C21C(=O)N2CCCc3cccc1c32 (configuration not stated),1,-5,1,16191*
CN1C(=O)C(=Cc2ccc(N3CCCCC3)o2)C(=O)N(C)C1=S,100*,9,7,9734
CCOc1ccc(C2C(C#N)=C(C)NC3=C2C(=O)c2ccccc23)cc1 (configuration not stated),4,4,3,22424*
COc1ccc([N+](=O)[O-])cc1NC(=O)CSc1nncn1-c1ccccc1,-10,-7,-1,1902
CCOc1ccccc1Nc1nnc(SCC(=O)N2CCCC2)s1,-2,-8,0,8546
SMILES,BoNT F protease,Anthrax LF inh2,BoNT A protease,Bead autofluor
Cc1ccc2cccc(OC(=O)c3c(F)cccc3Cl)c2n1,9,-3,0,6030
CC1=C(C(=O)N(C)C)CC(CC(=O)NCCN2CCOCC2)C(=O)N1Cc1ccc(F)cc1 (configuration not stated),-1,0,0,3775
CCCCOC(=O)CSc1n[nH]c(=O)[nH]c1=O,-2,1,0,23897*
O=S1(=O)NC(=NCc2ccccc2)c2ccccc21,6,-6,?,19517*
CCOC(=O)c1c(C)[nH]c(C(=O)CN2CCOCC2)c1C,-2,-2,0,23350*
CN(Cc1ccccc1)C(=O)c1ccc(NC(=O)C2CCCN(C(=O)OC(C)(C)C)C2)cc1 (configuration not stated),-2,-7,-1,3788
c1ccc(CCn2c(C3CC3)nc3ccccc32)cc1,-5,0,0,16345*
CCN(CC)S(=O)(=O)c1cc(C(=O)Nc2cccnc2)ccc1Cl,-1,-2,0,11204
O=C(NCC1CCCO1)/C(=C/c1ccccc1F)NC(=O)c1ccccc1 (configuration not stated),-29,4,-4,3920
Cc1ccc(C(=O)NC(=S)N2CC(C)OC(C)C2)cc1[N+](=O)[O-] (configuration not stated),-1,-2,-1,23557*
COc1cc(-c2nnc(SCC#CCO)o2)cc(OC)c1OC,-1,-2,0,22486*
Cc1ccc(S(=O)(=O)Nc2nc(C)c(NC(=O)OCCCl)s2)cc1,-7,-3,-5,21860*
O=c1c2c([nH]c3ccccc13)CCCCCC2,-3,-6,?,22192*
Cc1ccc(-c2nnc(SCC(=O)O)n2N)cc1,-1,0,?,22439*
CCCN1C(=O)CN(C2CCCCCC2)C(=O)C1c1ccc(C)cc1 (configuration not stated),-2,2,-1,23066*
CC(C)Oc1cc(F)ccc1-c1cc(C(=O)NCCCn2ccnc2)[nH]n1,-6,-7,0,3664
CN1/C(=C\C(=S)NC(=O)c2ccccc2Cl)C(C)(C)c2ccccc21,2,18,38*,4289
COC(=O)c1cnc(N)s1,-8,0,-1,3830
O=C(CNC(=O)c1ccc(Br)cc1)NCCc1nc2ccccc2[nH]1,-2,0,-1,19972*
O=C1CCC(C(=O)OCc2c(Cl)cccc2Cl)N1 (configuration not stated),1,-1,0,20438*
CC1(c2ccccc2)NC(=O)N(CC(=O)N(CC(=O)Nc2ccccc2C(F)(F)F)Cc2ccco2)C1=O (configuration not stated),6,?,-1,?
CC(=O)Nc1ccc(SCc2c(C)noc2C)cc1,27,30*,0,3175
O=C(CCNC(=O)c1ccc(Cl)cc1)Nc1ccccc1N1CCCCC1,-1,4,1,5128
Cc1ccc([N+](=O)[O-])cc1NC(=O)CCCOc1ccccc1,-1,-3,0,16846*
O=C(NCCSc1ccc(Cl)cc1)c1ccco1,2,-2,2,21843*
CC(=O)Nc1ccc2c(COC(=O)[C@@H](NS(=O)(=O)c3ccc(C)cc3)C(C)C)cc(=O)oc2c1,-4,0,-1,3111
Cc1ccc(NC(=O)CSc2nccn2Cc2ccccc2)cc1C,1,-11,0,3256
COc1ccccc1CN1C(=O)CN(C2CCCCCC2)C(=O)C1c1ccc(F)cc1 (configuration not stated),5,-1,1,10613
